Tau fluor counter: counter-screen for tau fibril formation inhibitors | 280,000 compounds, 0.93% hits | tau K18 P301L Alexa594 fluorescence, heparin fibrillization | Potency, µM (series often up to 57.7 µM), for inactives: at the highest dose activity change, negative = decrease | AID 1463; note: potency is the fitted concentration of half-maximal effect; nearly all actives have a fitted effect of over 55% in size
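Human K18 P301L tau (15 uM unlabeled plus 0.24 uM Alexa 594-labeled, final) in 100 mM sodium acetate pH 7 was mixed with compound and 20 uM heparin and incubated 6 hr at 37 C.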
Coupling enz: counter-screen for Giardia aldolase inhibitors: coupling enzyme system; coupling enzyme system counterscreen, AmpLite Red fluorescence; activity change, negative = inhibition, % at 58.2 µM, hits read low; 290,000 compounds, 0.67% hits; AID 2472; in the data active = activity change below about -30%
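Activity here indicates interference with the coupling reaction, not aldolase inhibition. Compounds at 57.5 uM final met coupling enzymes for 10 min at RT; substrate and AmpLite Red detection followed, with a 525/598 nm fluorescence read after 20 min.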
Tau fibril ThT: blocks human tau fibril formation measured by thioflavin T. recombinant tau K18 P301L (four-repeat tau fragment), heparin-induced fibrillization, ThT fluorescence. AID 1460. Potency, µM (top dose mostly 57.4 µM), inactives show top-dose activity, negative = inhibition, actives largely listed as inhibitors. 270,000 compounds, 2.1% hits. P10636; note: potency is the fitted concentration of half-maximal effect; nearly all actives have a fitted effect of over 55% in size
Target sequence (P10636 561-689 P618L limits assumed): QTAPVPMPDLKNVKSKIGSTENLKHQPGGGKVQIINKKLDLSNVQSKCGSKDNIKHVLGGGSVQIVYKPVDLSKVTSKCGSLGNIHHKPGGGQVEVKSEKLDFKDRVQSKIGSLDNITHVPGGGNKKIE
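Heparin-induced (20 uM) aggregation of recombinant human K18 P301L tau, 15 uM unlabeled with 0.24 uM labeled, pH 7 acetate buffer, 6 hr at 37 C with compound. Fibrils quantified by 30 uM ThT fluorescence after 1 hr ambient incubation.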
Tau FP inhib: blocks human tau fibril formation measured by polarization. K18 P301L tau heparin fibrillization, Alexa594 FP, 6 h. Potency, µM (titrated, usually from 57.7 µM), for inactives: top-dose activity, negative = inhibition, usual class: inhibitors. 280,000 compounds, 0.39% hits; note: potency is the fitted concentration of half-maximal effect; nearly all actives have a fitted effect of over 55% in size
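Read-out: fluorescence polarization of Alexa 594-labeled tau (0.24 uM), 555 nm excitation, 632 nm emission. Mixtures held 15 uM unlabeled K18 P301L, compound and 20 uM heparin, pH 7 acetate buffer, incubated 6 hr at 37 C.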
KDM4E inh: inhibitors of human JMJD2E histone demethylase; Potency, µM (series often up to 57.1 µM), for the others: top-dose activity change, negative = inhibition, usual class: inhibitors; JMJD2E catalytic domain, FDH-coupled NADH fluorescence (FDH is formaldehyde dehydrogenase); B2RXH2; 230,000 compounds, 1.6% hits; active = well fitted inhibition curve with a large enough effect, not every such curve was filed as active; inconclusive = small, poorly fitted or top-dose-only effect, or another doubt; inactive = no such curve, though single readings can be large or run the other way;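 note: potency is the fitted concentration of half-maximal effect; 0% = wells with enzyme and -100% = buffer wells without enzyme; nearly all actives have a fitted effect of over 50% in size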
Target sequence (B2RXH2 1-337 limits assumed): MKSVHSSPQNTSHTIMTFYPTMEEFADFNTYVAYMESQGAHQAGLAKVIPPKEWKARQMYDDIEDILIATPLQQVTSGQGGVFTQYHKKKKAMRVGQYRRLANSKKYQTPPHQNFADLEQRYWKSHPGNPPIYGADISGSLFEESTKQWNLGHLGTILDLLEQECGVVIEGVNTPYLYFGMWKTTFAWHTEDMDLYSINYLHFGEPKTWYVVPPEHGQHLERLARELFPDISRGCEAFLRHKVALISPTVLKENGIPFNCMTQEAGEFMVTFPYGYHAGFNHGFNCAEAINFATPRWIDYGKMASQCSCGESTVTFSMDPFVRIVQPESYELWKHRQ
Starred values were filed as active, the others as inactive; ? = inconclusive; . = no result shown; ! = not active in a repeat; [ ] = dose if it differs, or a comment. Rows were chosen to be rich in hits. Some 3% of all compounds tested hit in one or more screens of this group. Unless noted, calls come from the whole dose curve; as a rule, active = well fitted curve in the direction sought with a large enough effect; inconclusive = small, poorly fitted or top-dose-only effect, or another doubt; inactive = no such curve, though single readings can be large; an effect the other way counts as inactive or inconclusive. Unless noted, % is set by controls: 0 for no effect and ±100 for the full control effect.

SMILES	Tau fluor counter	Coupling enz	Tau fibril ThT	Tau FP inhib	KDM4E inh
CN1CCN(c2ncc3ncc(=O)n(-c4ccccc4)c3n2)CC1	.	2	.	.	.
CCOC(=O)C1=C(C)NC2=C(C(=O)c3ccccc32)C1c1cccnc1 (stereo unspecified)	-9%	1	?	6%	2%
COc1ccccc1NC(=S)NNC(=O)c1nn(C)c(C)c1Cl	-13%	0	?	4%	14µM*
Oc1ccccc1/C=N/Nc1cccc2cccnc12	13µM*[quencher]	.	?	15%	?
CC1=C(C(=O)Nc2cccnc2)C(c2ccccc2)n2nc(SCc3ccccc3F)nc2N1 (stereo unspecified)	-24%	.	?	-1%	.
CC(=O)Oc1cc(-c2coc3cc(OC(C)=O)c(OC(C)=O)c(OC(C)=O)c3c2=O)cc(OC(C)=O)c1OC(C)=O	?	-51*	3.5µM*	8.9µM*	3.2µM*
Cc1ccc(CSc2cn(CCNC(=O)c3cccs3)c3ccccc23)cc1	8.9µM*[quencher]	.	?	-6%	.
C=C[C@]1(C)Cc2occ(C)c2C[C@H]1C(=C)C(=O)O	-1%	-2	-3%	-5%	-3%
Cn1c(=O)c2c(nc(NN=C3CCCC3)n2C)n(C)c1=O	22µM*[quencher]	-5	22µM*	?	?
CCCCC/C=C\C/C=C\C/C=C\C/C=C\CCCCCC(=O)NCC(=O)O	-1%	2	-2%	3%	-1%
COc1ccc(-c2cc(-c3ccccc3)c(C#N)c(SCC(=O)Nc3ncc(C)s3)n2)cc1	-28%	1	-9%	28µM*	?
CCOC(=O)C1CCN(Cc2ccccn2)CC1	.	0	.	.	.
C=CCN=c1scc(-c2ccco2)n1/N=C/c1ccc(O)c(O)c1O	7.9µM*[quencher]	-35*	6.3µM*	?	11µM*
Cc1cccc(-c2nc(CCNC(=O)c3ccccc3Br)cs2)c1	-12%	.	-13%	4%	.
C[C@@H]1C[C@@H]2OC(=O)[C@]3(C)[C@H]2[C@@H](OC3(C)O)[C@]2(C)C(=O)C=C[C@H]12 (stereo partly specified)	17%	6	-16%	-10%	7%
O=c1c(O)c(-c2cc(O)c(O)c(O)c2)oc2cc(O)ccc12	.	-10	.	.	.
COc1ccc(Cl)cc1C(=O)NCC(c1ccc(N(C)C)cc1)N1CCCC1 (stereo unspecified)	-3%	.	-4%	0%	.
Cc1ccc(NC(=O)C2CCCN(c3ncnc4onc(C)c34)C2)cc1Cl (stereo unspecified)	-22%	.	3%	-14%	.
Cc1sc2ccc3sccc3c2[n+]1C	-24%	-1	25µM*	?	14µM*
COc1cccc(/C=N/NC(=O)CSc2nnc(C)n2-c2ccccc2)c1O	-10%	4	-13%	-7%	28µM*
Cc1ccc2nc(N/N=C\c3ccc([N+](=O)[O-])o3)nc(-c3ccccc3)c2c1	10µM*[quencher]	5	3.2µM*	13%	0%
COc1cccc(-c2ccc3ncnc(NCc4cnc(C)cn4)c3c2)c1	.	4	.	.	.
COC(=O)/C(=C(/F)Sc1cc(C)c(O)c(C)c1)C(F)(F)F	13µM*[quencher]	1	?	?	-2%
COc1ccc(S(=O)(=O)Nc2ccc(O)c(Sc3ncn[nH]3)c2)cc1	-3%	-6	-2%	8%	-4%
CN(C)C(=O)Nc1ccc(Oc2ccc(Cl)cc2)cc1	.	0	.	.	.
SMILES	Tau fluor counter	Coupling enz	Tau fibril ThT	Tau FP inhib	KDM4E inh
COc1ccccc1CC(=O)Nc1ccc2nc(Nc3cccc(C(F)(F)F)c3)cc(C)c2c1	6.3µM*[quencher]	.	-13%	-7%	.
O=C(O)c1cccc(C(=O)O)n1	-2%	-80*	-13%	-9%	8.9µM*
Cc1ccc(Nc2ccccc2)cc1	6%	-6	11%	1%	0%
CCOC(=O)c1sc(NC(=O)CSc2nc(C)cc(C)c2C#N)c(C#N)c1C	-10%	5	-17%	11%	-1%
N#Cc1cccc(N=Cc2c(O)ccc3ccccc23)c1	-12%	-38*	?	-18%	?
CCOc1ccc(NC(=S)Nc2ccc(C)c([N+](=O)[O-])c2)cc1	32µM*[quencher]	-4	?	-4%	-2%
N#CC1=C(N)N(c2ccc(F)cc2)C2=C(C1c1ccc(O)cc1)S(=O)(=O)CC2 (stereo unspecified)	?	-26	16µM*	?	20µM*
COc1ccc(-c2ccc(C3C(C#N)=C(N)Oc4n[nH]c(C)c43)o2)cc1 (stereo unspecified)	?	1	4.5µM*	-1%	-15%
Cc1cc(C(F)(F)F)n2[nH]c(=O)c(N=Nc3ccccc3)c2n1	-16%	0	?	3%	?
COc1ccc(-c2nc(SCC(=O)NC3CCCC3)c(-c3ccc(F)cc3)[nH]2)cc1OC	13µM*[quencher]	.	?	?	.
Cc1ccncc1C(=O)O	.	0	.	.	.
CCOC(=O)c1c(C)n(-c2ccc(C)cc2)c2ccc(OCC(O)CNCC3CCCO3)cc12 (stereo unspecified)	-9%	-1	?	16%	28µM*
CCC(C)NC(=O)C1CCN(C(=O)c2cc3sccc3n2Cc2ccc(Cl)cc2)CC1 (stereo unspecified)	-12%	.	-17%	-10%	.
O=C(CS(=O)c1ccc(C(F)(F)F)cc1[N+](=O)[O-])Oc1ccccc1 (stereo unspecified)	-10%	-39*	3%	-1%	-2%
Cn1cc(S(=O)(=O)N2CCc3ccccc32)cc1C(=O)Nc1ccc(C(F)(F)F)cc1	?	.	-7%	7%	.
O=C(/C=C/c1ccc(O)c(O)c1)c1ccc(O[C@@H]2O[C@H](CO)[C@@H](O)[C@H](O)[C@H]2O)c(O)c1O	.	-11	.	.	.
COc1ccc(S(=O)(=O)Nc2cc(Sc3ncn[nH]3)c(O)c3ccccc23)cc1	?	-58*	7.1µM*	16µM*	?
COc1ccc(C2c3cc(OC)c(OC)cc3CC(=O)N2c2cccc(C#N)c2)cc1 (stereo unspecified)	-12%	.	0%	-8%	.
CCCSc1nc2c([nH]c3ccccc32)c(=O)n1C	-19%	.	-9%	-10%	.
ON=C1c2cc(OCCN3CCCCC3)ccc2-c2ccc(OCCN3CCCCC3)cc21	.	1	.	.	.
Cc1cc(-c2ccco2)n(-c2ccccc2)n1	-14%	-6	32µM*	?	?
O=C(OCC1OC(OC(=O)c2cc(O)c(O)c(OC(=O)c3cc(O)c(O)c(O)c3)c2)[C@@H](OC(=O)c2cc(O)c(O)c(OC(=O)c3cc(O)c(O)c(O)c3)c2)C(OC(=O)c2cc(O)c(O)c(OC(=O)c3cc(O)c(O)c(O)c3)c2)C1OC(=O)c1cc(O)c(O)c(OC(=O)c2cc(O)c(O)c(O)c2)c1)c1cc(O)c(O)c(OC(=O)c2cc(O)c(O)c(O)c2)c1 (stereo partly specified)	0.5µM*[quencher]	-23	1.3µM*	?	0.28µM*
CCN1/C(=C/C=C/c2oc3ccc4ccccc4c3[n+]2CC)Oc2ccc3ccccc3c21	2.8µM*[fluorescent]	-5	1.1µM*	?	14µM*
CCOC(=O)c1c(-c2cccs2)csc1N	?	-11	?	1%	-20%
C=CCn1c(SCC(=O)NC2CCCC2)nnc1-c1cccnc1	.	3	.	.	.
COC(=O)c1c(NC(=O)C2COc3ccccc3O2)sc2c1CCN(C(C)=O)C2 (stereo unspecified)	11%	2	-10%	1%	?

Screens from PubChem BioAssay.
